Source: PubChem BioAssay (National Center for Advancing Translational Sciences (NCATS))
TDP1 block: qHTS Assay for Inhibitors of Tyrosyl-DNA Phosphodiesterase (TDP1); Potency, µM (doses to about 130 µM), inactives show at the highest dose activity change, negative = inhibition, hits mostly inhibitors; recombinant TDP1, AlphaScreen DNA substrate cleavage; hit rate 0.28% among 350,000; Tyrosyl-DNA phosphodiesterase 1 (Homo sapiens), Q9NUW8; also: potency is read from the fitted curve at half-maximal effect; % is scaled to controls: 0 for no effect and ±100 for the full control effect; nearly all actives have a fitted effect of over 40% in size
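Enzyme-compound mixtures sat 15 min at room temperature, followed by a 5 min reaction with 15 nM final substrate and 10 min with AlphaScreen beads. Recombinant human Tdp1 was used at 1 nM final.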
CtBP-E1A blk: qHTS Assay for Inhibitors of the CtBP/E1A Interaction; CtBP / adenovirus E1A interaction (AlphaScreen); AID 651724, 2012; AlphaScreen GST-E1A/His-CtBP binding, 1536-well; active compounds read low; activity change, % (no concentration beside the values); hit rate 0.49% among 340,000; in the data active = activity change below about -65%; inconclusive = mostly about -30% to -63%; also: % is scaled to controls: 0 for no effect and ±100 for the full control effect
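GST-E1A and His-tagged CtBP (125 nM each as 5X stock) were preincubated with pin-transferred compound for 2 h at 37 °C in the dark, then glutathione donor and nickel acceptor beads were added for 1 h before AlphaScreen reading.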
Six1-Eya2 inh: qHTS Assay for Inhibitors of the Six1/Eya2 Interaction; Homeobox protein SIX1 (Homo sapiens) + Protein phosphatase EYA2 (Homo sapiens), …; activity change, % (test concentration not listed); hit rate 0.56% among 360,000; AID 651725, 2012; AlphaScreen GST-Six1/His-Eya2 binding, biochemical; active compounds read low; in the data active = activity change below about -65%; inconclusive = mostly about -30% to -63%; also: % is scaled to controls: 0 for no effect and ±100 for the full control effect
Target sequence (O00167 whole entry, looked up): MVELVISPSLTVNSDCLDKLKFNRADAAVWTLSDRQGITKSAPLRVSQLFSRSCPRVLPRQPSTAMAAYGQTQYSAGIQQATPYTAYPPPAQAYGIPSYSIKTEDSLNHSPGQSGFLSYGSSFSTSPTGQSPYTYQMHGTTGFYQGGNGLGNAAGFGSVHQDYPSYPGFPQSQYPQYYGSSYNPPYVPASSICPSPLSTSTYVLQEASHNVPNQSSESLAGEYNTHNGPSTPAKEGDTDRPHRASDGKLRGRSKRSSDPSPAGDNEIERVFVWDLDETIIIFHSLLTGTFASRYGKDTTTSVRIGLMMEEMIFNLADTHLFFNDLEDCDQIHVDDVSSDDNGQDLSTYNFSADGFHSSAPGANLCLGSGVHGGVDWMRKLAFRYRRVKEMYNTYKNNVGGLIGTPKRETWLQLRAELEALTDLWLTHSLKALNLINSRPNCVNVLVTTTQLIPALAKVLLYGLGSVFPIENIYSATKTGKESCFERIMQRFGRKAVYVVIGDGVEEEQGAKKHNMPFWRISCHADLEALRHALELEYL
Target sequence (Q15475 whole entry, looked up): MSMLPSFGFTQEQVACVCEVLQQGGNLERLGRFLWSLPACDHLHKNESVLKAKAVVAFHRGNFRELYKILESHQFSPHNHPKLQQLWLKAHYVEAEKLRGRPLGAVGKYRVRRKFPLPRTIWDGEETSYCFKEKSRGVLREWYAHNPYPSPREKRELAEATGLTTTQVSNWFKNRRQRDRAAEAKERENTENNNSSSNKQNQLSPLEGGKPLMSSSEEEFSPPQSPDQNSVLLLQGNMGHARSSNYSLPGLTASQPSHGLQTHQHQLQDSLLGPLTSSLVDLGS
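GST-Six1 + His-Eya2 (5X stock: 250/500 nM); Tris pH 8.0, 300 mM NaCl, 0.05% BSA, 0.02% Tween 20; GSH donor/Ni acceptor beads; 1 h 37 °C dark; AlphaScreen readout.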
JMJD2A Tudor inh: qHTS Assay for Inhibitors of JMJD2A-Tudor Domain | Lysine-specific demethylase 4A (Homo sapiens), O75164 | AlphaScreen JMJD2A-Tudor / H3K4me3 peptide binding | hit rate 4.4% among 390,000 | Potency, µM (top dose mostly 114 µM), without a hit: top-dose activity change, negative = inhibition, usual class: inhibitors; also: potency is read from the fitted curve at half-maximal effect; % is scaled to controls: 0 for no effect and ±100 for the full control effect; nearly all actives have a fitted effect of over 50% in size
BAZ2B inh: qHTS Assay for Inhibitors of BAZ2B. Bromodomain adjacent to zinc finger domain protein 2B (Homo sapiens), Q9UIF8. AlphaScreen BAZ2B-H3K14Ac peptide displacement. Potency, µM (titrated, usually from 114 µM), for inactives: top-dose activity change, negative = inhibition, actives largely listed as inhibitors. hit rate 4.4% among 360,000; also: potency is read from the fitted curve at half-maximal effect; % is scaled to controls: 0 for no effect and ±100 for the full control effect; nearly all actives have a fitted effect of over 60% in size
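Inhibition is scored as reduced AlphaScreen emission. The BAZ2B/b-H3(5-23)K14Ac complex (50 nM each) in PBS pH 7.4, 0.01% Tween-20 meets compound (up to 110 uM) for 30 min at RT before bead addition.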
HP1b binding inh: HTS for Inhibitors of HP1-beta Chromodomain Interactions with Methylated Histone Tails. Chromobox protein homolog 1 (Homo sapiens), P83916. AlphaScreen HP1-beta / biotin-H3K9me3 peptide binding. Potency, µM (top dose mostly 114 µM), for the others: top-dose activity change, negative = inhibition, hits mostly inhibitors. hit rate 0.56% among 390,000. AID 540317, 2011; also: potency is read from the fitted curve at half-maximal effect; nearly all actives have a fitted effect of over 70% in size
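Compound inhibition of the preformed complex between 50 nM HP1-beta and 50 nM biotinylated H3K9me3 peptide was read by AlphaScreen. Buffer was PBS pH 7.4 with 0.01% Tween-20. Incubations ran 30 min at room temperature, with 10 ug/mL donor/acceptor beads.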
Active calls of the source: *; ? = inconclusive; / = no result given; [ ] = another dose, or the depositor's remark. Rows were chosen to be rich in hits. Some 5.3% of all compounds tested hit in one or more screens of this group. Unless noted, calls follow the shape of the dose curve; as a rule, active = well fitted inhibition curve with a large enough effect; inconclusive = small, poorly fitted or top-dose-only effect; inactive = no such curve, though single readings can be large or run the other way.

SMILES | TDP1 block | CtBP-E1A blk | Six1-Eya2 inh | JMJD2A Tudor inh | BAZ2B inh | HP1b binding inh
COc1ccc(CNCc2ccncc2)c(OC)c1 | / | 4.7 | 5.8 | -13.1% | 26.9% | 28.7%
CCc1sc(C(=O)Nc2nc(-c3ccccn3)cs2)cc1C | 4.1% | -89.7* | -67.5* | 79.4µM* | / | -7.2%
COc1ccc(OCc2ccc(-c3nc(C#N)c(N4CCN(c5cccc(Cl)c5)CC4)o3)o2)cc1 | 3.6% | / | / | -17.2% | -29.4% | 28.0%
COc1ccc(C2CC3(CC(C)(C)NC(SC)=N3)Oc3cc(O)cc(C)c32)cc1 (stereo unspecified) | 0.0% | -18.2 | -6.4 | 79.4µM* | 35.5% | 18.7%
CC(=O)N1CCc2cc(Br)cc(S(=O)(=O)N3CCC(C)CC3)c21 | 5.9% | / | / | -7.5% | -1.0% | 38.7%
Fc1ccc(Cc2cn3cc(-c4ccc(F)cc4)nc3s2)cc1 | 2.1% | / | / | -7.2% | -2.8% | 21.1%
COc1cc(/C=N/Nc2nc3ccccc3[nH]c2=O)ccc1O | -1.2% | -8.6 | 5.6 | -6.1% | -23.3% | 21.3%
COc1cc(OC)c(NC(=O)CC(C)S(=O)(=O)c2ccc3c(c2)NC(=O)CO3)cc1Cl (stereo unspecified) | -5.0% | / | / | -17.2% | -11.6% | 25.6%
CCc1nn2c(=O)cc(COC(=O)c3ccccc3NC(=O)COc3ccccc3C)nc2s1 | -1.2% | / | / | -11.6% | -4.5% | 36.9%
Cc1ccc(S(=O)(=O)NCCc2nnc3ccc(SCc4ccccc4C)nn23)cc1 | 2.6% | / | / | -32.6% | -7.8% | 49.1%
O=S(=O)(Cc1ccccc1Cl)N1CCCC1 | 0.0% | -78.7* | 2.2 | -12.0% | ? | -22.0%
O=C(/C=C/Nc1ccc(Nc2ccccc2)cc1)c1cccs1 | 8.5% | -4.4 | ? | ? | 12.6µM* | ?
CC(C)(c1ccccc1)c1ccc(OCCCN2CCNCC2)cc1 | 1.2% | -10.2 | -27.0 | 1.12µM* | 20µM* | ?
O=C(O)C1=C[C@H](c2ccc(F)cc2)C[C@H](OCCCCO)O1 | 5.0% | 19.5 | -8.4 | -23.7% | 79.4µM* | 58.3%
c1ccc2c3c([nH]c2c1)C(C1CCCCC1)N(Cc1ncc[nH]1)CC3 (stereo unspecified) | 5.4% | -14.6 | -8.8 | ? | ? | -6.9%
CCOCCn1c(SC)nc2c1c(=O)[nH]c(=O)n2C | 1.0% | 6.3 | -0.2 | 89.1µM* | 12.5% | ?
Cc1ccc(C(C)C)c(OCCNCCc2ccccc2)c1 | / | 10.7 | 1.1 | 25.1µM* | ? | ?
Cc1ccc2cc3cc(C(=O)N4CCN(c5ccc(Cl)cc5)CC4)oc3nc2c1 | 2.3% | / | / | 7.0% | / | 44.1%
CN(C)C(=O)CN1C(=O)c2cccc3cccc1c23 | 0.2% | / | -3.2 | 1.3% | 24.7% | 34.8%
COc1ccc(-c2cc(OC(=O)c3cccc(Cl)c3)c3c(C)oc(C)c3c(=O)c2)cc1 | 7.4% | / | / | ? | 50.1µM* | 0.9%
COc1ccc([N+](=O)[O-])cc1NCc1ccccc1C | -4.0% | 124.7 | 42.7 | 31.6µM* | -0.6% | 75.3%
COc1ccc(CN2CCN(c3ccccn3)CC2)c(OC)c1 | -5.1% | -0.7 | -3.7 | 1.58µM* | 79.4µM* | ?
Cn1c(SCc2ccccc2F)nnc1-c1ccccn1 | 0.0% | / | -6.7 | -5.2% | 56.2µM* | 31.8%
CCOC(=O)CCNC(C(=O)OCC)c1ccccc1 (stereo unspecified) | 9.1% | 15.9 | 7.7 | 35.5µM* | ? | ?
Cn1ccc2cc(S(=O)(=O)N3CCN(C(=O)Nc4cccc(F)c4)CC3)ccc21 | 0.6% | / | / | -12.1% | -3.2% | 19.8%[57 µM]
SMILES | TDP1 block | CtBP-E1A blk | Six1-Eya2 inh | JMJD2A Tudor inh | BAZ2B inh | HP1b binding inh
O=S(=O)(c1ccc(F)cc1)N1CCC(N2CCCCCC2)CC1 | -1.0% | -7.0 | 6.4 | ? | ? | ?
c1nc(NCc2ccoc2)c2cc(-c3ccc4c(c3)OCO4)ccc2n1 | 4.3% | / | / | ? | / | /
CCOc1ccc(C2C(C(=O)c3ccc(C)o3)=C(O)C(=O)N2CCN2CCOCC2)cc1OC (stereo unspecified) | -2.0% | 5.4 | 4.5 | 28.2µM* | ? | 38.7%
O=C(CSc1nnc(-c2ccco2)c(-c2ccco2)n1)c1ccccc1 | 2.8% | -23.5 | ? | 44.7µM* | -1.3% | ?
CCOc1cc(C2NC(=O)NC(C)=C2C(=O)OCc2ccccc2)ccc1O (stereo unspecified) | 3.0% | 6.2 | -68.8* | -12.9% | -26.2% | 19.4%
CC(=O)Nc1sc(N/N=C/c2ccc(N(C)C)cc2)nc1-c1ccc(C)cc1 | 8.3% | / | -3.9 | 44.7µM* | 28.2µM* | ?
CCOc1ccc(/C=N/NC(=O)C2(O)c3ccccc3-c3ccccc32)cc1 | 0.0% | 2.6 | -29.5 | 89.1µM* | 0.1% | 4.5%
COc1cc(/C=C2\SC(=S)N(NC(=O)c3ccncc3)C2=O)ccc1O | 4.1% | -5.6 | -25.5 | -8.7% | ? | -26.7%
Cc1occc1-c1n[nH]c(=S)n1C | -3.7% | / | -1.2 | -6.8%[11.4 µM] | -12.6% | ?
CN(CCCNC(=O)c1cc2c(=O)n(C)c3ccccc3c2s1)Cc1ccccc1 | 0.0% | / | / | -13.0% | / | 22.0%
COc1ccc(CC(N)c2csc(Nc3ncccn3)n2)cc1 (stereo unspecified) | / | -79.6* | -71.0* | / | / | /
CN1CCN(c2ccccc2NC(=O)c2ccc(N3CCCC3)c([N+](=O)[O-])c2)CC1 | 5.5% | ? | -21.8 | 56.2µM* | ? | ?
O=c1c(CN2CCN(c3ccccn3)CC2)coc2ccccc12 | -3.5% | -5.9 | 11.8 | 22.4µM* | 79.4µM* | ?
O=S(=O)(Cc1ccccc1)N1CCN(Cc2ccccc2)CC1 | 2.3% | 3.0 | -1.0 | -11.9% | -2.0% | 18.5%
CC(C)CCNC(=O)Cn1nc(N2CCN(c3ccccc3)CC2)ccc1=O | -2.6% | / | / | -9.1% | -3.3% | 37.0%
S=C1SCN(Cc2ccccc2)CN1Cc1ccco1 | / | 0.2 | -29.5 | / | / | /
COc1ccc(Oc2nc(-c3ccccn3)nc3ccccc23)cc1 | 10.6% | -66.0* | -86.1* | ? | -16.1% | 6.2%
C=CCSC1=N/C(=C\c2ccc(C(=O)O)cc2)C(=O)S1 | 28.2µM* | 0.0 | -1.7 | 6.2% | -29.1% | -5.2%
